Values without a mark were called inactive.
Test system: gramicidin D channels in DC22:1PC lipid vesicles (bilayer-modifying potency)
Assay: initial Tl+ fluorescence quench rate relative to no-drug control (NormRate, gramicidin monomer-dimer shift) (ratio (fold of control)); higher = stronger bilayer-modifying effect (equilibrium shifted toward conducting dimers), active = 1.5 or more
Settings: 10 µM; lipid concentration 50 µM; temperature: 25 °C
Experimental: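 Stopped-flow fluorescence quench assay: ANTS-loaded DC22:1PC large unilamellar vesicles doped with gramicidin D (1:2000), 50 µM lipid, equilibrated 10 min with 10 µM drug (0.1% DMSO), mixed with Tl+ quench buffer at 25°C. Initial quench rate (Tl+ influx) was fitted with a modified stretched exponential and normalised to the no-drug control rate (NormRate); duplicates from two independent LUV preparations (triplicates for 7 drugs).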

SMILES | initial Tl+ fluorescence quench rate
CCOc1ccc2cc(-c3nn(C(C)(C)C)c(N)c3C(N)=O)cnc2c1 | 1.21
COc1ccc(Cl)cc1NC(=O)CN(C)C(=O)c1cnn(-c2ccccc2)n1 | 3.28 (active)
CC1=Nc2ccc(Cl)cc2[C@](O)(c2ccc(C)cc2)N1CCN1CCCCC1 | 1.66 (active)
Nc1ncnc2[nH]nc(Cc3cccc4ccccc34)c12 | 1.15
C[C@@H](c1cc(Cl)cc(Cl)c1)N(C)c1ncc2c(N)nc(N)nc2n1 | 2.71 (active)
CCCn1c(NC(=O)c2ccc3ccccc3n2)nc2ccccc21 | 1.4
CCN(CC)CCCN1CCN(C(=O)c2cccc(-c3noc(C(F)(F)F)n3)c2)CC1 | 1.25
O=C(NC1CCCCC1)N1CCN(Cc2ccc3c(c2)OCO3)CC1 | 1.13
O=C(Nc1ccc(N2CCNCC2)nc1)c1oc(-c2ccccc2)nc1C(F)(F)F | 1.47
c1ccc(Oc2ccc(-c3cc(C4CCOCC4)[nH]n3)cc2)cc1 | 3.48 (active)
COc1ccc(-c2cc(NC(=O)c3ccc(F)cc3Cl)ccc2OC)cc1 | 2.04 (active)
CCCS(=O)(=O)N1CCC(CO)(Cc2ccccc2C(F)(F)F)CC1 | 1.62 (active)
COc1cc2ncnc(NC3CCN(Cc4ccccc4)CC3)c2cc1OC | 1.04
O=C(Nc1ccccc1)c1ccc(-c2cc3ccncc3cc2OC2CCNCC2)s1 | 1.8 (active)
c1ccc(-c2nc(NC3CCCCC3)cc(C3CC3)n2)nc1 | 1.76 (active)
CC(C)(C)c1ccc(N[C@@H]2CCCC[C@H]2NC(=O)c2ccco2)cc1 | 1.36
O=C(c1[nH]nc2c1CCCC2)N1CCN(Cc2ccc3c(c2)OCO3)CC1 | 1.03
Cc1ncc(-c2ccnc(Nc3ccc(S(C)(=O)=O)cc3)n2)n1C(C)C | 1.03
NS(=O)(=O)c1cncc(-c2ccc3nccc(-c4cn[nH]c4)c3n2)c1 | 1.18

SMILES | initial Tl+ fluorescence quench rate
O=C(NCc1cc(Cl)cc(Cl)c1)c1c(C(F)(F)F)nc2ccccn12 | 1.21
COc1cc(N[C@H](C)CCCN)c2ncccc2c1 | 1.02
Cn1ncc2c(N3CCOCC3)nc(NCCc3c[nH]c4ccccc34)nc21 | 3.03 (active)
CN1CCN(c2nccc3[nH]c(-c4cccc(F)c4)cc23)CC1 | 1.1
Cc1ccc(-c2nc(CN(Cc3ccccn3)C(C)C)cs2)o1 | 1.21
Cc1cc(OCC(=O)NCc2ccccc2)c2cc(Br)ccc2n1 | 1.45
Cc1cc(Nc2ccc(C(F)(F)F)cc2)n2ccnc2n1 | 1.05
CC[C@H](Sc1nc2ccccc2o1)C(=O)Nc1nccs1 | 1.18
CCn1ncc2c(NC3CCOCC3)c(CNC(=O)c3ccnn3C)c(C)nc21 | 1.07
O=C(c1ccco1)N(CCCn1ccnc1)c1nc2c(Cl)cccc2s1 | 1.24
O=C(Nc1nnc(S)s1)c1cc(Br)ccc1Cl | 1.2
O=C(NCCc1ccn(-c2ccccc2)n1)C1CCCCC1 | 1.05
CC(=O)N1CCc2cc3nc(C)cc(C)c3cc21 | 1.09
CC(C)/N=c1\cc2n(-c3ccc(Cl)cc3)c3ccccc3nc-2cc1Nc1ccc(Cl)cc1 | 5.63 (active)
CCOc1ccc(OCC(=O)Nc2cc(C)cc(C)c2)cc1 | 1.45
CO[C@H]1/C=C/O[C@@]2(C)Oc3c(C)c(O)c4c(O)c(/c(=C/NN5CCN(C)CC5)c(O)c4c3C2=O)=N\C(=O)/C(C)=C\C=C/[C@H](C)[C@H](O)[C@@H](C)[C@@H](O)[C@@H](C)[C@H](OC(C)=O)[C@@H]1C | 1.34
COC(=O)c1cccc2oc(-c3cccc(OC)c3NC(=O)c3cc(-c4ccccc4)on3)nc12 | 1.76 (active)
CC(=O)N(CCN(C(=O)c1ccc(F)cc1)c1ccccc1)c1ccccc1 | 1.14
CC1=Nc2ccc(Cl)cc2[C@H](c2ccccc2)N1CCNC(=O)CN(C)C | 1.07

Source: the supplement of paper PMC9948646
